Key:
Test in all cases: DAPPL (digital affinity profiling via proximity ligation, sequencing); 10 mM Tris-HCl pH 7.5, 50 mM NaCl, 1 mM DTT, 4% glycerol, room temperature, 30 min; GST-TFs on glutathione beads, 16-mer random dsDNA library, 0.1% formaldehyde crosslink after washing; high values mean tight binding
FEV = molecular target: T1, FEV (Homo sapiens, UniProt Q99581 1-238); conditions: protein: recombinant; tags: N-terminal GST; dsDNA, one strand shown
T1 sequence: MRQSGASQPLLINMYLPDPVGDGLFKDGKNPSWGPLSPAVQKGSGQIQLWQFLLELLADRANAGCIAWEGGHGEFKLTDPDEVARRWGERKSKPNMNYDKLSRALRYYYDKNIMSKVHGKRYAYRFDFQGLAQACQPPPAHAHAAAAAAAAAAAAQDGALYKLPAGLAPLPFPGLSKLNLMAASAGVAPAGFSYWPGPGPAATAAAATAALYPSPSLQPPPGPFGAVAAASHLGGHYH
Outline: (§1)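 Each value of binding signal is a hexamer's read frequency for a factor divided by the same hexamer's frequency in the tag-only sample. Barcoded, bead-captured GST fusions of human transcription factors made in yeast were pooled with that sample and incubated with 200 nmole of a random double-stranded 16-mer DNA library in Tris/NaCl/DTT/glycerol buffer at room temperature for 30 min. Washing, 0.1% formaldehyde crosslinking, proximity ligation, PCR and Illumina NextSeq500 sequencing followed.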

ETV5 = ETV5 (Homo sapiens, UniProt P41161 1-510); conditions: protein: recombinant; tags: N-terminal GST; dsDNA, one strand shown
ETV5, sequence (P41161 whole entry): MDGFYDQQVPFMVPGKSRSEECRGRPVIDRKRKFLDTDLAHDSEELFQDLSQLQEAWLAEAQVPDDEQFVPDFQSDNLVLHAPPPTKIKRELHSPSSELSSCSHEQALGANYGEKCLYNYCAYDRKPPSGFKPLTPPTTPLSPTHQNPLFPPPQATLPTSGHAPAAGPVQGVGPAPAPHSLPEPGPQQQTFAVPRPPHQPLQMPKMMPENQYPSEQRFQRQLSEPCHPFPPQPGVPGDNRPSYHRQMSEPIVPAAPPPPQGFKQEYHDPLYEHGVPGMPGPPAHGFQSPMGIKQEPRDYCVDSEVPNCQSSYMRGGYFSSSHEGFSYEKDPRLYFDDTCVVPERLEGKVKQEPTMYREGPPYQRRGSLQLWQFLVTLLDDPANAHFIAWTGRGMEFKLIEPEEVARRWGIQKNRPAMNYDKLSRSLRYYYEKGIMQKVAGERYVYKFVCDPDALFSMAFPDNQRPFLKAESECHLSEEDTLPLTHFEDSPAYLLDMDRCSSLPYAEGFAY
Outline: as §1

HSF1 = HSF1 (Homo sapiens, UniProt Q00613 1-529); conditions: protein: recombinant; tags: N-terminal GST; chain copies: 3; dsDNA, one strand shown
HSF1, sequence (Q00613 whole entry): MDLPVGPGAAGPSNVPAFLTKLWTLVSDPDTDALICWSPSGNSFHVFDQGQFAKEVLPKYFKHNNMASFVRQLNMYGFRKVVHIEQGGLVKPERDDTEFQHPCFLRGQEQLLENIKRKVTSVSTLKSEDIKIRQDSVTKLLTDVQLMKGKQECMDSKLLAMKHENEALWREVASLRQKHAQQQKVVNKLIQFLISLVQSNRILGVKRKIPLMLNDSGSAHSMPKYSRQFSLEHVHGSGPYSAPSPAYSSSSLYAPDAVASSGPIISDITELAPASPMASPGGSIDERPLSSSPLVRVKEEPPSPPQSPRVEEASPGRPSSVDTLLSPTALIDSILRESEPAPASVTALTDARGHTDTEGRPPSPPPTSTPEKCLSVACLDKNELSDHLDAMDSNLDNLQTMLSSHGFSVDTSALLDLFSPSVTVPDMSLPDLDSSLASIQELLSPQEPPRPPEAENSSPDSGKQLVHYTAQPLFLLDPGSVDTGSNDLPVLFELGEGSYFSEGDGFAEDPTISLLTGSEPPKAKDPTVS
Outline: as §1

SPIC = molecular target: T2, SPIC (Homo sapiens, UniProt Q8N5J4 1-248); conditions: protein: recombinant; tags: N-terminal GST; dsDNA, one strand shown
T2 sequence: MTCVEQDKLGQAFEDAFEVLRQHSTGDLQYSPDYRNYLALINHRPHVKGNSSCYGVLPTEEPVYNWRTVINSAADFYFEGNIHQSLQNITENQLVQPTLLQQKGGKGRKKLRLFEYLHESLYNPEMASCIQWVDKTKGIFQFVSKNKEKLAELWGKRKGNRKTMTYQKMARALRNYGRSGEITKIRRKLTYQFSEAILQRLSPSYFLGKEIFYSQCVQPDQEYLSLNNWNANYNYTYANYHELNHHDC
Outline: as §1

ELF4 = ELF4 (Homo sapiens, UniProt Q99607 1-663); conditions: protein: recombinant; tags: N-terminal GST; dsDNA, one strand shown
ELF4, sequence (Q99607 whole entry): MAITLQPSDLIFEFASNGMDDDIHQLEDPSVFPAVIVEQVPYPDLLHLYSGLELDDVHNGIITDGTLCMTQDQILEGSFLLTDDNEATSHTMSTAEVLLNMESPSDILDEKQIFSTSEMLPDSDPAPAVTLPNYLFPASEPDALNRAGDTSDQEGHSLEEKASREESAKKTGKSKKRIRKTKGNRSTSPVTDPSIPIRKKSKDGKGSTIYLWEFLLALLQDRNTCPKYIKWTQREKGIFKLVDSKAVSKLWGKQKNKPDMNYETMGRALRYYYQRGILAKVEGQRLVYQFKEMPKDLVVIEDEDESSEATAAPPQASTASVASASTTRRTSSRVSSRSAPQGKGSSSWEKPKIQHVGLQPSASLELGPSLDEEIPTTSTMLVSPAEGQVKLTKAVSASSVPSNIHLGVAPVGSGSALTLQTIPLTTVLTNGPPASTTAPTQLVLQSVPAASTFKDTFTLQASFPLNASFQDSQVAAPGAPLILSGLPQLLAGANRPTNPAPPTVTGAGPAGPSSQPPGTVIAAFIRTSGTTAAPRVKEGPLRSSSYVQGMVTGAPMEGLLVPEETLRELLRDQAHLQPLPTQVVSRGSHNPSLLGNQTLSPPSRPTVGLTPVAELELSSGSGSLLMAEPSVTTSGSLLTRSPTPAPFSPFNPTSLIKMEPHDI
Outline: as §1

ELK4 = molecular target: T3, ELK4 (Homo sapiens, UniProt P28324-2 1-405); conditions: protein: recombinant; tags: N-terminal GST; dsDNA, one strand shown
T3 sequence: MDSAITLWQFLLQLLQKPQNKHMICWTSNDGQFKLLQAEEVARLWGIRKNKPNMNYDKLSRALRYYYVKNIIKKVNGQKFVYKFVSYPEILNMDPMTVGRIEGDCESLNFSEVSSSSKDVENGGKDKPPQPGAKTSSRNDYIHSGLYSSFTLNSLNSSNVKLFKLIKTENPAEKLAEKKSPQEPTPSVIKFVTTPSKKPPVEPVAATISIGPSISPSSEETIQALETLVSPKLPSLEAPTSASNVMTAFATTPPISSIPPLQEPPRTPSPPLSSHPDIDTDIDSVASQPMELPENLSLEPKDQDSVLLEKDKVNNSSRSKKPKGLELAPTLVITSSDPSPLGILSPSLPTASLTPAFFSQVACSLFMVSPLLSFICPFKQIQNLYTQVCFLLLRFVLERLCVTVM
Outline: as §1

ETV2 = molecular target: T4, ETV2 (Homo sapiens, UniProt O00321 1-342); conditions: protein: recombinant; tags: N-terminal GST; dsDNA, one strand shown
T4 sequence: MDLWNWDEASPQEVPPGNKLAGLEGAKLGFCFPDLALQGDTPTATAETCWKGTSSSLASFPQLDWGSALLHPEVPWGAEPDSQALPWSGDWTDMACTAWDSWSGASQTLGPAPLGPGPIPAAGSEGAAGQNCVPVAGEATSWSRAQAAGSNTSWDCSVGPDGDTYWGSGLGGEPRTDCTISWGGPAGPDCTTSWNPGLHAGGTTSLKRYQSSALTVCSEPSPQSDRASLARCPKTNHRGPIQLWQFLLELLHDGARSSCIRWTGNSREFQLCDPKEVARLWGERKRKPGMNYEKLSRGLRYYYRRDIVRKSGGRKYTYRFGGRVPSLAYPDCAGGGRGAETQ
Outline: as §1

ELF3 = molecular target: T5, ELF3 (Homo sapiens, UniProt P78545 1-371); conditions: protein: recombinant; tags: N-terminal GST; dsDNA, one strand shown
T5 sequence: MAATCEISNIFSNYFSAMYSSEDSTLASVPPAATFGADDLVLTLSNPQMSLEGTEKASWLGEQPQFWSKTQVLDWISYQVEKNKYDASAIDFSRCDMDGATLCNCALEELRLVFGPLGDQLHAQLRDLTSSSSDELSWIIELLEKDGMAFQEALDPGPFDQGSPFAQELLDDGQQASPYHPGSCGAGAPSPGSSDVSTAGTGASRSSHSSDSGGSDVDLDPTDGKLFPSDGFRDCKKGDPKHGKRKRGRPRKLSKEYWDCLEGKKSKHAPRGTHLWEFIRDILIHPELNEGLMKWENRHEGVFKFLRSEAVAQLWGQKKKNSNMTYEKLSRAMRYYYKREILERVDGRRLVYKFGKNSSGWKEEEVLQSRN
Outline: as §1

CRX = CRX (Homo sapiens, UniProt O43186 1-299); conditions: protein: recombinant; tags: N-terminal GST; dsDNA, one strand shown
CRX, sequence (O43186 whole entry): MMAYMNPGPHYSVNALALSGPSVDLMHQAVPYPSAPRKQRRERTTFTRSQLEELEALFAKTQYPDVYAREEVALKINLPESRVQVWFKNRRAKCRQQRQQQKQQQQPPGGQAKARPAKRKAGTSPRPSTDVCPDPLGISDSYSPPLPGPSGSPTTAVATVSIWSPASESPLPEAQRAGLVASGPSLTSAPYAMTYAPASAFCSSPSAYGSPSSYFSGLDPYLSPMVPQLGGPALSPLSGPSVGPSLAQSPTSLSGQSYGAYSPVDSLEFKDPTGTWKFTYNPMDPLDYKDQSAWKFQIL
Outline: as §1

ETV1 = ETV1 (Homo sapiens, UniProt P50549 1-477); conditions: protein: recombinant; tags: N-terminal GST; dsDNA, one strand shown
ETV1, sequence (P50549 whole entry): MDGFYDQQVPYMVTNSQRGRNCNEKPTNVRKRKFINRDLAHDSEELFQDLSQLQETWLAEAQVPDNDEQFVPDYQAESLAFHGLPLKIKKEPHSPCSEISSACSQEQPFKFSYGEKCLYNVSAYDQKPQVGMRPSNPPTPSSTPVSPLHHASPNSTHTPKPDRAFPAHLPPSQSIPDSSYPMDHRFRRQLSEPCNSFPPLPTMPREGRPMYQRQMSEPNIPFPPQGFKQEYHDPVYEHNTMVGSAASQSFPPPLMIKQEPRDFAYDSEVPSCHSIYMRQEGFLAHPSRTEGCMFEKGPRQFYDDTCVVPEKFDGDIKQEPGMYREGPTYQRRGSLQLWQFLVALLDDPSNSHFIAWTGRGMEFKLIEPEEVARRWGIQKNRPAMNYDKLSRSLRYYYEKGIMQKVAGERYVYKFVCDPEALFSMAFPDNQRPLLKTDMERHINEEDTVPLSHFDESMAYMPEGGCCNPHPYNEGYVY
Outline: as §1

ERF = molecular target: T6, ERF (Homo sapiens, UniProt P50548 1-548); conditions: protein: recombinant; tags: N-terminal GST; dsDNA, one strand shown
T6 sequence: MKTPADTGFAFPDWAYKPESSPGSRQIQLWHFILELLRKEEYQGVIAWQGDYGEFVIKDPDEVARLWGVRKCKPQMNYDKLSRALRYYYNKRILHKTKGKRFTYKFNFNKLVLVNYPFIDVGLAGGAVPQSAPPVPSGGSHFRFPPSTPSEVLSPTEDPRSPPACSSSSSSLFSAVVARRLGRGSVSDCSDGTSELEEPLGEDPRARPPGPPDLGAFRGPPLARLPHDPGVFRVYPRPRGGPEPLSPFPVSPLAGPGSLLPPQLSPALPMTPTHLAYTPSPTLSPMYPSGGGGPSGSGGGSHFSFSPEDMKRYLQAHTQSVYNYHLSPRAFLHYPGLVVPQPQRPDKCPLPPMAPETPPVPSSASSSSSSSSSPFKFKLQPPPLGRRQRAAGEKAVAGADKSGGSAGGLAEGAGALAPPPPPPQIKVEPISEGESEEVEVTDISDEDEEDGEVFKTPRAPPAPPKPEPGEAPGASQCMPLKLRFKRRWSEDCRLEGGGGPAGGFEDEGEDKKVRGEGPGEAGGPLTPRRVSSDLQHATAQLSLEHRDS
Outline: as §1

ETV3L = molecular target: T7, ETV3L (Homo sapiens, UniProt Q6ZN32 1-361); conditions: protein: recombinant; tags: N-terminal GST; dsDNA, one strand shown
T7 sequence: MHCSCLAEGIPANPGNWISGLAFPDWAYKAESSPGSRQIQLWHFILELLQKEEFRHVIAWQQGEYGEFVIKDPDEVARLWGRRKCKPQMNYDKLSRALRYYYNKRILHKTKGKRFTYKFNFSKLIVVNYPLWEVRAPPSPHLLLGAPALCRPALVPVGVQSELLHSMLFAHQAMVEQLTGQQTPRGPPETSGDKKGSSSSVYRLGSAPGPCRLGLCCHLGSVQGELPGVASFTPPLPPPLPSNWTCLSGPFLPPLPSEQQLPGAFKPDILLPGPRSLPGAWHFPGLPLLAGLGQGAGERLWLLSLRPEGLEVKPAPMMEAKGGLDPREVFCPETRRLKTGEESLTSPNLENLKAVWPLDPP
Outline: as §1

ETS2 = molecular target: T8, ETS2 (Homo sapiens, UniProt P15036 1-469); conditions: protein: recombinant; tags: N-terminal GST; dsDNA, one strand shown
T8 sequence: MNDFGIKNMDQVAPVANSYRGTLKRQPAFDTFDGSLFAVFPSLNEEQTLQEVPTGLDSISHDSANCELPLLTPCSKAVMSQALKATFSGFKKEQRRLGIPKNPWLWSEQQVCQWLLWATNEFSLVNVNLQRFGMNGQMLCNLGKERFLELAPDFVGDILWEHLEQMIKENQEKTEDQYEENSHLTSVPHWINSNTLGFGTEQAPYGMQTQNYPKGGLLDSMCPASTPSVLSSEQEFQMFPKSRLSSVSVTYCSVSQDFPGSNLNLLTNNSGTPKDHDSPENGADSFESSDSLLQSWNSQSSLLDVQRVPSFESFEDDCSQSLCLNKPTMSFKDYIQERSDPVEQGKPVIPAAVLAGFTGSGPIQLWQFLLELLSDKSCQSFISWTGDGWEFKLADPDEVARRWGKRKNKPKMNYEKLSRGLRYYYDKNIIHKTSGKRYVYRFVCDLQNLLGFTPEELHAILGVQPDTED
Outline: as §1

SPDEF = molecular target: T9, SPDEF (Homo sapiens, UniProt O95238 1-335); conditions: protein: recombinant; tags: N-terminal GST; dsDNA, one strand shown
T9 sequence: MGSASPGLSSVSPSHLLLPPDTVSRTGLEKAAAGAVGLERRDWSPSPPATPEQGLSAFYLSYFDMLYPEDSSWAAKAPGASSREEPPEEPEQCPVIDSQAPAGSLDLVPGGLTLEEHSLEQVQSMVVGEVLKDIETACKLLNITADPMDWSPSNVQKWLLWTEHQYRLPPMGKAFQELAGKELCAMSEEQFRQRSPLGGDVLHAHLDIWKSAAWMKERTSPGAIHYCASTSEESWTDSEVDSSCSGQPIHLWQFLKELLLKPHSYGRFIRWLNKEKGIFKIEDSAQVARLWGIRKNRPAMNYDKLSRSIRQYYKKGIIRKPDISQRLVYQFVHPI
Outline: as §1

ETV7 = molecular target: T10, ETV7 (Homo sapiens, UniProt Q9Y603 1-341); conditions: protein: recombinant; tags: N-terminal GST; dsDNA, one strand shown
T10 sequence: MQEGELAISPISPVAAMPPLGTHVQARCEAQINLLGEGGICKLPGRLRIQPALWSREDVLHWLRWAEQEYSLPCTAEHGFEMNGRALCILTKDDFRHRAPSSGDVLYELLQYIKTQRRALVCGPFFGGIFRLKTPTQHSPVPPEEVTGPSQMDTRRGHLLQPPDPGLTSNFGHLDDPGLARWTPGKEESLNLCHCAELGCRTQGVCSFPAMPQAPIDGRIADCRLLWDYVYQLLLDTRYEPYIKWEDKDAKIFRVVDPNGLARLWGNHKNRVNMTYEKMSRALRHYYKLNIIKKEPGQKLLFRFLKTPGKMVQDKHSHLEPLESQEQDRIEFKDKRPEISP
Outline: as §1

ELF5 = molecular target: T11, ELF5 (Homo sapiens, UniProt Q9UKW6-2 1-255); conditions: protein: recombinant; tags: N-terminal GST; dsDNA, one strand shown
T11 sequence: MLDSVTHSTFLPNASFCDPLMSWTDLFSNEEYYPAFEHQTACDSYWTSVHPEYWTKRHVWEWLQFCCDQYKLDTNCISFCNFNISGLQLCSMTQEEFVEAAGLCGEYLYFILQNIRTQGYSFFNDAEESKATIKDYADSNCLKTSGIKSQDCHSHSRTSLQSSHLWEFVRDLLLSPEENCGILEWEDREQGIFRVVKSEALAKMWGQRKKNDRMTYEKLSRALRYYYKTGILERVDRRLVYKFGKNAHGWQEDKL
Outline: as §1

ETV3 = molecular target: T12, ETV3 (Homo sapiens, UniProt P41162-2 1-143); conditions: protein: recombinant; tags: N-terminal GST; dsDNA, one strand shown
T12 sequence: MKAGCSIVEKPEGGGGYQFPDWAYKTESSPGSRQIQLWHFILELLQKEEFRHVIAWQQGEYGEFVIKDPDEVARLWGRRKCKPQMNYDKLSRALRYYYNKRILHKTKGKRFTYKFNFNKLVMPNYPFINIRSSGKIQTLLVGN
Outline: as §1

ETV6 = ETV6 (Homo sapiens, UniProt P41212 1-452); conditions: protein: recombinant; tags: N-terminal GST; dsDNA, one strand shown
ETV6, sequence (P41212 whole entry): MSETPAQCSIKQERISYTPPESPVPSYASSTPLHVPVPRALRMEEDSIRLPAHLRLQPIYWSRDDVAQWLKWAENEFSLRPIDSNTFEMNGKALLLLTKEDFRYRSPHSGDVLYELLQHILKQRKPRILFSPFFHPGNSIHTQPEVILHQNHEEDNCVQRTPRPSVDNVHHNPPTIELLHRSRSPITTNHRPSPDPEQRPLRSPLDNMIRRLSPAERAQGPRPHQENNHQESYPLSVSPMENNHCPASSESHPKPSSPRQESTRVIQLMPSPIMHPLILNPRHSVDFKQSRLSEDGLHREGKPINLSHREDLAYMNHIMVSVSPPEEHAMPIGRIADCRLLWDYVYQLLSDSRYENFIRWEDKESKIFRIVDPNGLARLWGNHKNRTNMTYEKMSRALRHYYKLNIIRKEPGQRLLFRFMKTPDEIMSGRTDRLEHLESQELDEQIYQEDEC
Outline: as §1

Which binding signal (FEV) does the source give for AGATTC here?
The binding signal was 1.13 fold enrichment (6-mer frequency, TF over GST control).

What about the binding signal (ETV5) of the same sequence?
Its binding signal is 1.07 fold enrichment (6-mer frequency, TF over GST control).

What about the binding signal (HSF1) of the same sequence?
Its binding signal is 2 fold enrichment (6-mer frequency, TF over GST control).

What about the binding signal (SPIC) of the same sequence?
Its binding signal is 1.24 fold enrichment (6-mer frequency, TF over GST control).

And the binding signal (ELF4)?
Its binding signal is 1.16 fold enrichment (6-mer frequency, TF over GST control).

What about the binding signal (ELK4) of the same sequence?
Its binding signal is 1.18 fold enrichment (6-mer frequency, TF over GST control).

What about the binding signal (ETV2) of the same sequence?
The binding signal was 1.32 fold enrichment (6-mer frequency, TF over GST control).

What about the binding signal (ELF3) of the same sequence?
The binding signal was 1.11 fold enrichment (6-mer frequency, TF over GST control).

What about the binding signal (CRX) of the same sequence?
The binding signal was 1.41 fold enrichment (6-mer frequency, TF over GST control).

What about the binding signal (ETV1) of the same sequence?
The binding signal was 1.22 fold enrichment (6-mer frequency, TF over GST control).

What about the binding signal (ERF) of the same sequence?
The binding signal was 1.05 fold enrichment (6-mer frequency, TF over GST control).

What about the binding signal (ETV3L) of the same sequence?
Its binding signal is 1.23 fold enrichment (6-mer frequency, TF over GST control).

What about the binding signal (ETS2) of the same sequence?
The binding signal was 1.08 fold enrichment (6-mer frequency, TF over GST control).

And the binding signal (SPDEF)?
Its binding signal is 1.17 fold enrichment (6-mer frequency, TF over GST control).

And the binding signal (ETV7)?
Its binding signal is 1.18 fold enrichment (6-mer frequency, TF over GST control).

What about the binding signal (ELF5) of the same sequence?
The binding signal was 1.09 fold enrichment (6-mer frequency, TF over GST control).

And the binding signal (ETV3)?
The binding signal was 1.15 fold enrichment (6-mer frequency, TF over GST control).

What about the binding signal (ETV6) of the same sequence?
The binding signal was 1.22 fold enrichment (6-mer frequency, TF over GST control).
